From PubChem BioAssay (Tox21)
Results filed as inconclusive are left out. Calls of active or inactive are those of the source. Unless noted, calls come from the whole dose curve; as a rule, active = well fitted curve in the direction sought with a large enough effect in the repeat runs; inconclusive = weak or mixed curves; inactive = no such curve, though single readings can be large; an effect the other way counts as inactive or inconclusive.

How the values were obtained:
[1] = qHTS assay for small molecules that induce genotoxicity in human embryonic kidney cells expressing luciferase-tagged ATAD5 (AID 651632); note: % is set by controls: 0 for no effect and ±100 for the full control effect; nearly all actives have a fitted effect of over 15% in size
Procedure, shortened: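 Test compounds were delivered by pin tool onto HEK293T reporter cells (2,000/well) expressing ATAD5 fused to luciferase. After 16 hr at 37C, 5% CO2, Amplite was added for 30 min at room temperature and luminescence was measured.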

[2] = qHTS assay for small molecule agonists of the p53 signaling pathway - cell viability (AID 651633; calls by dose curve;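 note: p53RE-bla HCT reporter cells with a stable beta-lactamase p53 reporter; series mostly up to about 83 µM; % is set by controls: 0 for no effect and ±100 for the full control effect; nearly all actives have a fitted effect of over 30% in size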)
Procedure, shortened: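 p53RE-bla cells, seeded at 4,000 per well and rested 5 h at 37 C/5% CO2, received compounds in DMSO for 16 h at 37 C. CellTiter-Glo was then added, and luminescence was read after 30 min at room temperature to gauge cytotoxicity.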

[3] = qHTS assay for small molecules that induce genotoxicity in human embryonic kidney cells expressing luciferase-tagged ATAD5 - cell viability (AID 651634; calls by dose curve; note: % is set by controls: 0 for no effect and ±100 for the full control effect; nearly all actives have a fitted effect of over 25% in size)
Procedure, shortened: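 Quantitative high-throughput format. HEK293T cells expressing ATAD5 fused to luciferase were plated at 2,000 cells/well and treated 15.5 hr with compound versus DMSO. Viability was determined by fluorescent live-cell protease substrate, 30 min at 37C.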

[4] = qHTS assay to test for compound auto fluorescence at 590 nm (red) in HepG2 cells (AID 720674); note: % is set by controls: 0 for no effect and ±100 for the full control effect
Procedure, shortened: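 Compound auto-fluorescence is scored relative to Rose Bengal sodium, measured at 540/590 nm in live HepG2 cultures after 1 hr compound contact (37 C, 5% CO2).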

[5] = qHTS assay to test for compound auto fluorescence at 535 nm (green) in HepG2 cells (AID 720675); note: % is set by controls: 0 for no effect and ±100 for the full control effect
[6] = qHTS assay to test for compound auto fluorescence at 590 nm (red) in HEK293 cells (AID 720679); note: % is set by controls: 0 for no effect and ±100 for the full control effect
Procedure, shortened: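 Red-channel autofluorescence (Ex/Em 540/590 nm; Rose Bengal sodium reference) was measured after overnight 37C, 5% CO2 exposure of attached HEK293 cells, 2,000 per well in medium with 10% dialyzed FBS.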

[7] = qHTS assay to test for compound auto fluorescence at 535 nm (green) in HEK293 cells (AID 720680); note: % is set by controls: 0 for no effect and ±100 for the full control effect
[8] = qHTS assay to test for compound auto fluorescence at 460 nm (blue) in HEK293 cell free culture (AID 720681); note: % is set by controls: 0 for no effect and ±100 for the full control effect
Procedure, shortened: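 Test compounds were pinned into cell-free culture medium (DMEM with 10% FBS) and fluorescence was read directly at Ex/Em 405/460 nm. Signals were expressed as fluorescence equivalents of triamterene, with DMSO vehicle as control.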

[9] = qHTS assay to test for compound auto fluorescence at 535 nm (green) in HEK293 cell free culture (AID 720682); note: % is set by controls: 0 for no effect and ±100 for the full control effect
Procedure, shortened: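 Read-out: 485/535 nm fluorescence intensity, calibrated against fluorescein. Medium only (DMEM + 10% FBS, no cells); test compound or DMSO vehicle added by pintool before plate reading.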

[10] = qHTS assay to test for compound auto fluorescence at 590 nm (red) in HEK293 cell free culture (AID 720683); note: % is set by controls: 0 for no effect and ±100 for the full control effect
Procedure, shortened: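 Tox21 10K library compounds were pinned into cell-free DMEM with 10% FBS and fluorescence was read at excitation 540 nm. Activity is expressed as Rose Bengal sodium equivalency.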

[11] = qHTS assay to test for compound auto fluorescence at 590 nm (red) in HepG2 cell free culture (AID 720684); note: % is set by controls: 0 for no effect and ±100 for the full control effect
Procedure, shortened: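 Readout: intrinsic compound fluorescence at 590 nm emission after 540 nm excitation, scaled to Rose Bengal sodium. Matrix was cell-free MEM with 10% FBS; DMSO vehicle wells served as control.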

[12] = qHTS assay to test for compound auto fluorescence at 460 nm (blue) in HepG2 cell free culture (AID 720685); note: % is set by controls: 0 for no effect and ±100 for the full control effect
Procedure, shortened: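 Cell-free plates of MEM plus 10% FBS received 23 nL compound or DMSO vehicle; blue-channel (405/460 nm) intensity scored against triamterene as reference fluorophore.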

[13] = qHTS assay to test for compound auto fluorescence at 535 nm (green) in HepG2 cell free culture (AID 720686); note: % is set by controls: 0 for no effect and ±100 for the full control effect
[14] = qHTS assay to test for compound auto fluorescence at 460 nm (blue) in HepG2 cells (AID 720687); note: % is set by controls: 0 for no effect and ±100 for the full control effect
Procedure, shortened: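 Cells (2,000/well in MEM with 10% FBS) attached overnight at 37 C, then were exposed to compound or DMSO for 1 hr at 37 C, 5% CO2. Fluorescence read at Ex/Em 405/460 nm, expressed as triamterene-equivalent signal.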

[15] = qHTS assay to identify small molecule antagonists of the glucocorticoid receptor (GR) signaling pathway - cell viability counter screen (AID 720693); note: % is set by controls: 0 for no effect and ±100 for the full control effect; nearly all actives have a fitted effect of over 55% in size
[16] = qHTS assay for identifying genotoxic compounds that show differential cytotoxicity against isogenic chicken DT40 cell lines with known DNA damage response pathways - wild type cell line (AID 743012); note: % is set by controls: 0 for no effect and ±100 for the full control effect; nearly all actives have a fitted effect of over 60% in size
Procedure, shortened: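 300 wt DT40 cells/well; cpd (DMSO) pintool-transferred after ~0.5 h at 37 C/5% CO2; 40 h incubation; CellTiter-Glo added, 30 min RT; luminescence read.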

[17] = qHTS assay for identifying genotoxic compounds that show differential cytotoxicity against isogenic chicken DT40 cell lines with known DNA damage response pathways - Rev3 mutant cell line (AID 743014); note: % is set by controls: 0 for no effect and ±100 for the full control effect; nearly all actives have a fitted effect of over 55% in size
[18] = qHTS assay for identifying genotoxic compounds that show differential cytotoxicity against isogenic chicken DT40 cell lines with known DNA damage response pathways - Rad54/Ku70 mutant cell line (AID 743015); note: % is set by controls: 0 for no effect and ±100 for the full control effect; nearly all actives have a fitted effect of over 60% in size
[19] = qHTS assay to identify small molecule antagonists of the androgen receptor (AR) signaling pathway - cell viability counter screen (AID 743033; note: % is set by controls: 0 for no effect and ±100 for the full control effect; nearly all actives have a fitted effect of over 45% in size)
[20] = qHTS assay to identify small molecule antagonists of the androgen receptor (AR) signaling pathway using the MDA cell line - cell viability counter screen (AID 743041; note: % is set by controls: 0 for no effect and ±100 for the full control effect; nearly all actives have a fitted effect of over 45% in size)
Procedure, shortened: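 qHTS viability read-out; MDA-kb2 AR-luc; R1881-stimulated; 16 h exposure at 37C, 0% CO2; CellTiter-Fluor, 30 min; fluorescence intensity.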

[21] = qHTS assay to identify small molecule antagonists of the thyroid receptor (TR) signaling pathway - cell viability counter screen (AID 743064); note: % is set by controls: 0 for no effect and ±100 for the full control effect; nearly all actives have a fitted effect of over 50% in size
Procedure, shortened: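 GH3.TRE-Luc rat pituitary cells carrying a TRE-luciferase reporter were treated with compound plus 1 nM T3 (final) for 23.5 h at 37 °C. Viability was then read in the same wells by CellTiter-Fluor fluorescence after a further 30 min.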

[22] = system: thyroid hormone receptor (rat, GH3 cells); test: qHTS assay to identify small molecule agonists of the thyroid receptor (TR) signaling pathway (AID 743066; calls by dose curve; note: % is set by controls: 0 for no effect and ±100 for the full control effect)
[23] = qHTS assay to identify small molecule antagonists of the estrogen receptor alpha (ER-alpha) signaling pathway - cell viability counter screen (AID 743074; calls by dose curve;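 note: HEK293 cells carrying ER-alpha-UAS-bla reporter stimulated with 17beta-estradiol; % is set by controls: 0 for no effect and ±100 for the full control effect; nearly all actives have a fitted effect of over 45% in size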)
[24] = molecular target: Estrogen receptor (Homo sapiens) (UniProt P03372); test: qHTS assay to identify small molecule agonists of the estrogen receptor alpha (ER-alpha) signaling pathway (AID 743075; calls by dose curve)
[25] = molecular target: Estrogen receptor (Homo sapiens) (UniProt P03372); test: qHTS assay to identify small molecule agonists of the estrogen receptor alpha (ER-alpha) signaling pathway using the BG1 cell line (AID 743079); note: potency is the fitted concentration of half-maximal effect; nearly all actives have a fitted effect of over 20% in size
[26] = qHTS assay to identify small molecule antagonists of the estrogen receptor alpha (ER-alpha) signaling pathway using the BG1 cell line (AID 743080; calls by dose curve;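 note: BG1 cells stimulated with 17beta-estradiol alongside compound; series mostly up to about 70 µM; % is set by controls: 0 for no effect and ±100 for the full control effect; nearly all actives have a fitted effect of over 25% in size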)
Procedure, shortened: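 Luciferase inhibition measured with ONE-Glo after 30 min at RT in BG1Luc4E2 cells given test compounds and 17beta-estradiol for 21.5 h at 37 C; CellTiter-Fluor viability read in the same wells beforehand.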

[27] = qHTS assay to identify small molecule antagonists of the estrogen receptor alpha (ER-alpha) signaling pathway using the BG1 cell line - cell viability counter screen (AID 743081);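 note: compound given together with 17beta-estradiol as the ER stimulus; series mostly up to about 70 µM; % is set by controls: 0 for no effect and ±100 for the full control effect; nearly all actives have a fitted effect of over 45% in size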
Aromatase (Homo sapiens) = Aromatase (Homo sapiens) (UniProt P11511); test: qHTS assay to identify aromatase inhibitors (AID 743083); note: series mostly up to about 70 µM; % is set by controls: 0 for no effect and ±100 for the full control effect; nearly all actives have a fitted effect of over 55% in size
[28] = qHTS assay to identify aromatase inhibitors - cell viability counter screen (AID 743084);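 note: cells stimulated with testosterone during compound exposure; % is set by controls: 0 for no effect and ±100 for the full control effect; nearly all actives have a fitted effect of over 55% in size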
[29] = molecular target: Aryl hydrocarbon receptor (Homo sapiens) (UniProt P35869); test: qHTS assay to identify small molecule that activate the aryl hydrocarbon receptor (AhR) signaling pathway (AID 743085);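 note: HG2L7.5c1 human HepG2 liver cells with stably integrated DRE-driven firefly reporter; series mostly up to about 70 µM; % is set by controls: 0 for no effect and ±100 for the full control effect; nearly all actives have a fitted effect of over 15% in size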
Procedure, shortened: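 HepG2 cells (HG2L7.5c1) stably carrying a firefly luciferase reporter driven by 20 dioxin responsive elements were exposed to compound for 24 h at 37C after a 5 h settling period; luminescence rise (ONE-Glo) indicated activation.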

[30] = qHTS assay to identify small molecule that activate the aryl hydrocarbon receptor (AhR) signaling pathway - cell viability counter screen (AID 743086)
Procedure, shortened: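 HepG2-AhR-luc (HG2L7.5c1) cells, 4000/well, were preincubated 5 h at 37C, exposed to compound in qHTS format for 24 hr at 37C, then given CellTiter-Fluor for 30 min; viability was read as fluorescence in the reporter wells.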

[31] = molecular target: Peroxisome proliferator-activated receptor gamma (Homo sapiens) (UniProt P37231); test: qHTS assay to identify small molecule agonists of the peroxisome proliferator-activated receptor gamma (PPARg) signaling pathway (AID 743094; active = well fitted activation curve with a large enough effect in the signal ratio in the repeat runs, not every such curve was filed as active; the % refers to the signal ratio; note: % is set by controls: 0 for no effect and ±100 for the full control effect)
Procedure, shortened: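 Cell-based bla reporter, HEK293H background, PPARg-driven UAS. Pre-incubation 5 h, 37C, 5% CO2. Compound 17 h, 37C. Substrate 1 h RT; fluorescence.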

[32] = qHTS assay to identify small molecule antagonists of the estrogen related receptor (ERR) signaling pathway (AID 1224819)
Procedure, shortened: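 ERR reporter cells were plated at 2,000 cells/well and left 6 h at 37 C/5% CO2 before pin-tool transfer of compounds in DMSO. After 18 h at 37 C, One-Glo was added and luminescence was read 30 min later at room temperature.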

[33] = qHTS assay to identify small molecule agonists of the estrogen related receptor (ERR) signaling pathway (AID 1224820)
Procedure, shortened: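 An ERR cell line provided by NTP was seeded at 2,000 cells per well and allowed to settle for 6 h before compounds in DMSO were added. After 18 h at 37 C, luciferase activity was measured by One-Glo luminescence.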

[34] = system: estrogen-related receptor alpha (ERRalpha) with PGC-1alpha coactivator, human; test: qHTS assay to identify small molecule antagonists of the estrogen related receptor signaling pathway with the pleiotropic PPARgamma coactivator (PGC) (AID 1224821; calls by dose curve)
Procedure, shortened: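 A PGC/ERR cell line supplied by NTP is seeded, allowed 6 h at 37 C, and treated with test compounds in DMSO for 18 h. Signal is then measured as luciferase luminescence using One-Glo.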

[35] = qHTS assay to identify small molecule agonists of the estrogen related receptor signaling pathway with the pleiotropic PPARgamma coactivator (PGC) (AID 1224823)
Procedure, shortened: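 Compounds dissolved in DMSO are added by pin tool to PGC/ERR cells that have settled for 6 h, and incubation continues 18 h at 37 C. Reporter output is measured as One-Glo luminescence.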

[36] = qHTS assay to identify small molecule phospholipidosis (PLD) inducers (AID 1259344; active = well fitted curve in the direction sought with a large enough effect; an effect the other way counts as inactive or inconclusive)
Procedure, shortened: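 Cells (HepG2, 900 per well) attach for 4 h, receive LipidTOX Red and compound together, incubate 24 h at 37 C, are fixed 30 min with paraformaldehyde/Hoechst, then imaged at one site per well.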

[37] = molecular target: Nuclear receptor subfamily 1 group I member 2 (Rattus norvegicus) (UniProt Q9R1A7); test: Rat pregnane X receptor (rPXR) activation by small molecules, qHTS assay (AID 1346983); details: rPXR luciferase reporter cells, One-Glo luminescence, 24 h; max activation: stronger effect = higher value
Procedure, shortened: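 Cell-based rPXR luciferase reporter assay, 2,000 cells per well, rested 5hr at 37 C before compound addition in DMSO, then 24 hr at 37 C. One-Glo reagent was added and luminescence read after 30 min at room temperature.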

[38] = qHTS assay to identify small molecule antagonists of the estrogen related receptor signaling pathway with the pleiotropic PPARgamma coactivator (PGC) cell viability counter screen (AID 1224822)
Procedure, shortened: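 Viable cell signal (CellTiter-Fluor, 30 min, 37 C/5% CO2) was measured in PGC/ERR cells after a 17.5 h compound incubation.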

[39] = qHTS assay to identify small molecule antagonists of the estrogen related receptor (ERR) signaling pathway - cell viability counter screen (AID 1224818)
Procedure, shortened: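 Cytotoxicity check run alongside the ERR antagonist screen: cells exposed to test compounds 17.5 h at 37 C, viability taken as CellTiter-Fluor fluorescence intensity.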

Estrogen receptor (Homo sapiens), sequence (P03372 whole entry, looked up): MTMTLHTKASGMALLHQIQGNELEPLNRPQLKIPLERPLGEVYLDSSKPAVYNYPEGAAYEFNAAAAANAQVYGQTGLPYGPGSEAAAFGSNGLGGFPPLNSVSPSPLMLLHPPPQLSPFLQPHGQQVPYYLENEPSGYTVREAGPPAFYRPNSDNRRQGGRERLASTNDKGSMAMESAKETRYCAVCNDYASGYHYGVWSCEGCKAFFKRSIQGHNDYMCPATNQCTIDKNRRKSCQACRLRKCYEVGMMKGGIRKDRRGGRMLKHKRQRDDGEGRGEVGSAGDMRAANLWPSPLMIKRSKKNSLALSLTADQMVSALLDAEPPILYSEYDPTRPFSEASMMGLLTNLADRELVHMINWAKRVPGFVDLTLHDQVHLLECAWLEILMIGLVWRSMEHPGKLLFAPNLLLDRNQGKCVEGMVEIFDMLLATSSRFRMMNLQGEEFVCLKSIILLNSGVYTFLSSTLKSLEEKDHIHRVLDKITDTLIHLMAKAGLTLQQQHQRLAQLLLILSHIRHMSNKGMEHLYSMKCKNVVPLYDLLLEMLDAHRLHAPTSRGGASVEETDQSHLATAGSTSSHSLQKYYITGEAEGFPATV
Peroxisome proliferator-activated receptor gamma (Homo sapiens), sequence (P37231 whole entry, looked up): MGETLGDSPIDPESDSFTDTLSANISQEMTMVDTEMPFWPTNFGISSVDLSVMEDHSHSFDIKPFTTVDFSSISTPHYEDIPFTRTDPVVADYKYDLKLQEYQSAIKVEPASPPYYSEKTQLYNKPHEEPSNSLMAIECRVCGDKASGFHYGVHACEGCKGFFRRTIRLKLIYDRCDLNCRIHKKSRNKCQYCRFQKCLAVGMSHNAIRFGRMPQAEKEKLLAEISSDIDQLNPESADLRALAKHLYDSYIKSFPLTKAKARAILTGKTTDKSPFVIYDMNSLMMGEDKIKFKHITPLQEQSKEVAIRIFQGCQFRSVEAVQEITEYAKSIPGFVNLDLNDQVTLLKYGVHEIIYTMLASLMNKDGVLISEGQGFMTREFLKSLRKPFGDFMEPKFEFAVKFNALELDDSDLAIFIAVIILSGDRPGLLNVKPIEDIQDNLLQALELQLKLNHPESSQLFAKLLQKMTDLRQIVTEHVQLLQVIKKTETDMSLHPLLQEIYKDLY
Nuclear receptor subfamily 1 group I member 2 (Rattus norvegicus), sequence (Q9R1A7 whole entry, looked up): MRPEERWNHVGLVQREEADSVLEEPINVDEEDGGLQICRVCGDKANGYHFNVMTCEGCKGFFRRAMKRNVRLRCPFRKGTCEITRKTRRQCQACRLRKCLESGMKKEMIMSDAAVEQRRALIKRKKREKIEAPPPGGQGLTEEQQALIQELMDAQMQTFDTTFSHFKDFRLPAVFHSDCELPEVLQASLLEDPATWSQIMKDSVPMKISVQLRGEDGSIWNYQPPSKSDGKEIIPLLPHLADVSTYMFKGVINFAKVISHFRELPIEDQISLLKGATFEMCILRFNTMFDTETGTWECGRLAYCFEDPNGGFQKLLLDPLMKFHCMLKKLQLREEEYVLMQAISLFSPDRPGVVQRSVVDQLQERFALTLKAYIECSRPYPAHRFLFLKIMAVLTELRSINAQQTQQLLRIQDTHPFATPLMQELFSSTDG
Aromatase (Homo sapiens), sequence (P11511 whole entry, looked up): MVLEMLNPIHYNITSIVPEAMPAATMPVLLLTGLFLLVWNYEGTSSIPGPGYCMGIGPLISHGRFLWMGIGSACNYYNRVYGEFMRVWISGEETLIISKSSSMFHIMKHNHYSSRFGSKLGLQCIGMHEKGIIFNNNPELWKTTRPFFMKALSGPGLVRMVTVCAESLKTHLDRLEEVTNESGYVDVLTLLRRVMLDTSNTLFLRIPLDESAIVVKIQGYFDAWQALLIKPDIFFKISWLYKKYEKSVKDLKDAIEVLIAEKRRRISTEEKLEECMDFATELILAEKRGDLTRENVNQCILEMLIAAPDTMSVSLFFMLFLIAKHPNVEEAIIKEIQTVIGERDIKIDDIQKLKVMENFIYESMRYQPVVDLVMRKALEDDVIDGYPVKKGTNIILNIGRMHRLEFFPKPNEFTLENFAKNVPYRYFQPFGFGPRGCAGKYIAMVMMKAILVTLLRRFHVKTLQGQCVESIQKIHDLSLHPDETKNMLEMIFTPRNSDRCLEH
Aryl hydrocarbon receptor (Homo sapiens), sequence (P35869 whole entry, looked up): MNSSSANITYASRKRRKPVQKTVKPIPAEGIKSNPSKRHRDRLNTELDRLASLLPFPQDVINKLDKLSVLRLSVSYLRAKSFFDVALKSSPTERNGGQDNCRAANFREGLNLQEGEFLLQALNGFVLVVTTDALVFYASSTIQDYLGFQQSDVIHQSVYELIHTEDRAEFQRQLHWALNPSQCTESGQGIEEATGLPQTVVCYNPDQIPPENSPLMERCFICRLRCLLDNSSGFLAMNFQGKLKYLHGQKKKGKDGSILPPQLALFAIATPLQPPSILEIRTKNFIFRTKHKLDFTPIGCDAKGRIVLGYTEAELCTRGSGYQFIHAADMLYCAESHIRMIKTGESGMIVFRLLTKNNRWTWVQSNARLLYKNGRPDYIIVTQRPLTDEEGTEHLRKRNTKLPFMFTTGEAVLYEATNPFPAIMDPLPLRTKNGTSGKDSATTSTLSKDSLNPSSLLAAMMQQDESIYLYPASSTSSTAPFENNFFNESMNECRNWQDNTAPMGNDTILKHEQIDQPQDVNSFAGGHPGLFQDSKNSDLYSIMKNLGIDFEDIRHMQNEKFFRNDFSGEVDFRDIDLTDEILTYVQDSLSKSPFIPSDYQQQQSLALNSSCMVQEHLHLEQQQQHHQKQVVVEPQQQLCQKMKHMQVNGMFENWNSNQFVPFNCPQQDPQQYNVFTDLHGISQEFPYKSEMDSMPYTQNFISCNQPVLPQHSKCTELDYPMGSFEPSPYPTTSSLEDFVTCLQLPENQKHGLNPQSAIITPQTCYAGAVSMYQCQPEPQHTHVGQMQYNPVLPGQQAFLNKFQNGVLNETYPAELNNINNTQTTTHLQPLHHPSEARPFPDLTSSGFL

c1ccc(C2(c3ccccc3)CC2C2=NCCN2)cc1 (stereo not drawn)
inactive: Potency [1] | Potency [2] | Potency [3] | outcome [4] | Potency [5] | outcome [6] | Potency [7] | Potency [8] | Potency [9] | outcome [10] | outcome [11] | Potency [12] | Potency [13] | Potency [14] | Potency [15] | Potency [16] | Potency [17] | Potency [18] | Potency [19] | Potency [20] | Potency [21] | Potency [22] | Potency [23] | Potency [24] | Potency [26] | Potency [27] | Potency (Aromatase (Homo sapiens)) | Potency [28] | Potency [29] | Potency [30] | Potency [31] | Potency [32] | Potency [33] | Potency [34] | Potency [35] | Potency [36] | max activation [37] -1.58%
active: Potency [25] 0.7 nM

Oc1ccc2c3c1O[C@H]1c4[nH]c5c(c4C[C@@]4(O)[C@@H](C2)N(CC2CC2)CC[C@]314)C[C@@]1(O)[C@H]2Cc3ccc(O)c4c3[C@@]1(CCN2CC1CC1)[C@H]5O4
inactive: Potency [32] | Potency [33] | Potency [34] | Potency [38] | Potency [35]

C[C@]12CCC3C(CC[C@H]4C[C@H](O)CC[C@]34C)C1CC[C@@H]2C(=O)CO (stereo partly drawn)
inactive: Potency [39] | Potency [33] | Potency [34] | Potency [35]

COc1ccc2[nH]cc(CCN)c2c1
inactive: Potency [32] | Potency [33] | Potency [34] | Potency [38] | Potency [35]

CC1=NN=C(c2ccc(N)cc2)c2cc3c(cc2C1)OCO3
inactive: Potency [32] | Potency [33] | Potency [34] | Potency [38] | Potency [35]

CN1CCC[C@@H]1Cc1c[nH]c2ccc(Nc3ncccc3[N+](=O)[O-])cc12
inactive: Potency [32] | Potency [33] | Potency [34] | Potency [35]

N#C/C(=C/c1ccc(O)c(O)c1)C(N)=S
inactive: Potency [39] | Potency [35]
